Assay results as given in PubChem BioAssay (NCI).
Compounds without any hit were thinned out: in the full panel of roughly 83,000, 20% have a hit.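 Interpretation: 100, growth as untreated; towards 0, rising growth inhibition; 0, no net growth; 0 to -100, cell death. Compounds scoring below 10 were considered active.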 A number with no mark means an inactive call. Activity calls are given as the source filed them.

tested on: SNB-19 CNS; assay: NCI-60 one-dose screen, 48 h (100 = growth as untreated, 0 = no growth, -100 = all killed); conditions: 10 µM unless noted

Compound | growth
O=C(CSC(=S)N1CCCCC1)Nc1ccccc1 | 99.6%
COc1cc2c(cc1OC)C(Sc1ccc(Cl)cc1)c1c(nc(N)c(C#N)c1N)O2 (centres undefined) | 22.1%
COC(=O)c1cncc(C(=O)Nc2ccc(-n3cnc4ccccc43)cc2)c1 | 99.1%
O=C(/C(=C/c1ccc([N+](=O)[O-])cc1)SCc1ccc(Cl)cc1)c1ccc(F)cc1 | 35.6%
CCOC(=O)c1c(-c2ccc(O)cc2)c(C#N)c2c(C#N)c(N)nn2c1N | 74.8%
COc1cc(C2=NN(C(C)=O)C(c3cccc(Nc4ccnc5cc(C(F)(F)F)ccc45)c3)C2)cc(OC)c1OC (centres undefined) | 60.9%
CC(=O)OC[C@]12CC[C@@H](c3cn(Cc4ccc(Cn5cc([C@@H]6CC[C@]7(COC(C)=O)CC[C@]8(C)[C@H](CC[C@@H]9[C@@]%10(C)CC[C@H](OC(C)=O)C(C)(C)[C@@H]%10CC[C@]98C)[C@@H]67)nn5)cc4)nn3)[C@@H]1[C@H]1CC[C@@H]3[C@@]4(C)CC[C@H](OC(C)=O)C(C)(C)[C@@H]4CC[C@@]3(C)[C@]1(C)CC2 | 96.7%
COc1ccc(/C=C/C(=O)Nc2ncnc3nc[nH]c23)cc1 | 99.7%
COC(=O)c1ccc2c(c1)NC(=O)[C@@H]1CCCN21 | 94.2%
COc1cc(NC(=O)COc2cc(C)nc3ccc(OC)cc23)cc(OC)c1 | 91.4%
CCOC(=O)c1ccc(Nc2ncnc3ccc(NC(=O)c4ccccc4)cc23)cc1 | 99.9%
CCN(CC)CC#CCOC(=O)[C@]1(C)CCC[C@]2(C)[C@H]3C[C@H]4C(C(C)C)=C[C@]3(CC[C@H]21)[C@@H]1C(=O)CCC(=O)[C@@H]14 | 70.4%
N#Cc1c(-c2ccc(F)cc2)nc(N/N=C/c2c[nH]c3ccccc23)nc1N1CCOCC1 | 89.7%
CN1CCN(CC#CCOC(=O)CNC(=O)[C@]23CCC(C)(C)C[C@H]2C2=CC[C@@H]4[C@@]5(C)CC[C@H](O)C(C)(C)[C@@H]5CC[C@@]4(C)[C@]2(C)CC3)CC1 | 87.1%
Nc1c(C(=O)Nc2cccc3ccccc23)sc2nc3c(cc12)COCC3 | 33.4%
C#CCOC(=O)[C@]1(C)CCC[C@]2(C)[C@H]3C[C@H]4C(C(C)C)=C[C@]3(CC[C@H]21)[C@@H]1C(=O)CCC(=O)[C@@H]14 | 86%
COC(=O)c1nc(-c2ccccc2)oc1S(=O)(=O)n1nc(-c2ccccc2)cc1N | 101%
Cn1c2ccccc2c2c(OC(=O)c3ccccc3)c3c(nc21)-c1ccccc1C3 | 105%
COc1ccc(-c2cc(-c3nnc(SCC(=O)Nc4ccc(/C(C)=N\O)cc4)o3)c3ccccc3n2)cc1 | 90.8%
COc1ccc(C2CC(c3ccc(OC)cc3O)=NN2c2ccc(S(N)(=O)=O)cc2)cc1 (centres undefined) | 59.5%
CC(=O)c1ccc(NC(=O)CSc2nnc(-c3cc(-c4ccc(Cl)cc4)nc4ccccc34)o2)cc1 | 78%
CCOC(=O)c1c(C)nc2c(c1N)/C(=C/c1cccs1)C(=O)N2Cc1ccccc1 | 68.1%
CN(C)[C@@H]1C(=O)C(C(N)=O)=C(O)[C@@]2(O)C(=O)C3=C(O)c4c(O)cc(CN5CCc6ccccc6C5)c(Cl)c4C[C@H]3C[C@@H]12 | -82.2% (active)
O=C1CC23OC(C(O)c4ccccc4N12)C1C(c2ccccc2)=NOC13 (centres undefined) | 44%
N#Cc1nc(-c2ccccc2)oc1S(=O)(=O)NCC(c1ccc(Cl)cc1)N1CCCCC1 (centres undefined) | 88.1%
C#C[C@@]1(O)[C@@H](CO)O[C@@H](n2cc(Cl)c3c(N)ncnc32)[C@@H]1O | 2.86% (active)
COc1ccc(-n2cc(COc3ccc4c5ccnc(C)c5n(CC(C)C)c4c3)nn2)cc1 | 78.4%

tested on: U251 CNS; assay: as above; conditions: 10 µM unless noted

Compound | growth
C=C1C(=O)O[C@H]2[C@H]1CC/C(COC(=O)c1cn(C)c3ccccc13)=C\CC[C@@]1(C)O[C@@H]21 | 11.7%
CCOCCc1c(O)nc(SC)[nH]c1=O | 103%
COc1ccccc1N1CCN(CCCOc2ccc(C(=O)/C=C3/C(=O)Nc4ccccc43)cc2)CC1 | 64.1%
O=C(CCl)N1CCCc2ccccc21 | 105%
C#C[C@@]1(O)[C@@H](CO)O[C@@H](n2cc(Br)c3c(N)ncnc32)[C@@H]1O | -12.4% (active)
COc1ccc(C(=O)c2cc(F)c(F)c(OC)c2F)cc1OC(=O)CCl | 31.3%
Cc1ccccc1NC(=O)c1sc2nc(C)c(C(C)O)cc2c1N (centres undefined) | 28.8%
OCCNc1nc(NCCO)nc(Nc2ccc(C3=NN(c4cc(Cl)cc(Cl)c4)C(c4ccc(Cl)cc4)C3)cc2)n1 (centres undefined) | -47.8% (active)
COc1ccc(NC(=O)c2sc3nc(C)c(C(C)=O)cc3c2N)cc1 | 95%
Cc1ccc(-c2nc(C#N)c(S(=O)(=O)N(C)CCO)o2)cc1 | 83.7%
O=C(CSC(=S)N1CCCCC1)Nc1ccccc1 | 97.6%
COc1cc2c(cc1OC)C(Sc1ccc(Cl)cc1)c1c(nc(N)c(C#N)c1N)O2 (centres undefined) | -62.5% (active)
COC(=O)c1cncc(C(=O)Nc2ccc(-n3cnc4ccccc43)cc2)c1 | 91.4%
O=C(/C(=C/c1ccc([N+](=O)[O-])cc1)SCc1ccc(Cl)cc1)c1ccc(F)cc1 | -9.2% (active)
CCOC(=O)c1c(-c2ccc(O)cc2)c(C#N)c2c(C#N)c(N)nn2c1N | 63.3%
COc1cc(C2=NN(C(C)=O)C(c3cccc(Nc4ccnc5cc(C(F)(F)F)ccc45)c3)C2)cc(OC)c1OC (centres undefined) | 58.7%
CC(=O)OC[C@]12CC[C@@H](c3cn(Cc4ccc(Cn5cc([C@@H]6CC[C@]7(COC(C)=O)CC[C@]8(C)[C@H](CC[C@@H]9[C@@]%10(C)CC[C@H](OC(C)=O)C(C)(C)[C@@H]%10CC[C@]98C)[C@@H]67)nn5)cc4)nn3)[C@@H]1[C@H]1CC[C@@H]3[C@@]4(C)CC[C@H](OC(C)=O)C(C)(C)[C@@H]4CC[C@@]3(C)[C@]1(C)CC2 | 103%
COc1ccc(/C=C/C(=O)Nc2ncnc3nc[nH]c23)cc1 | 99.4%
COC(=O)c1ccc2c(c1)NC(=O)[C@@H]1CCCN21 | 102%

Compound | growth
COc1cc(NC(=O)COc2cc(C)nc3ccc(OC)cc23)cc(OC)c1 | 91%
CCOC(=O)c1ccc(Nc2ncnc3ccc(NC(=O)c4ccccc4)cc23)cc1 | 94.1%
CCN(CC)CC#CCOC(=O)[C@]1(C)CCC[C@]2(C)[C@H]3C[C@H]4C(C(C)C)=C[C@]3(CC[C@H]21)[C@@H]1C(=O)CCC(=O)[C@@H]14 | 38.3%
N#Cc1c(-c2ccc(F)cc2)nc(N/N=C/c2c[nH]c3ccccc23)nc1N1CCOCC1 | 32.2%
CN1CCN(CC#CCOC(=O)CNC(=O)[C@]23CCC(C)(C)C[C@H]2C2=CC[C@@H]4[C@@]5(C)CC[C@H](O)C(C)(C)[C@@H]5CC[C@@]4(C)[C@]2(C)CC3)CC1 | 83.3%
Nc1c(C(=O)Nc2cccc3ccccc23)sc2nc3c(cc12)COCC3 | 30%
C#CCOC(=O)[C@]1(C)CCC[C@]2(C)[C@H]3C[C@H]4C(C(C)C)=C[C@]3(CC[C@H]21)[C@@H]1C(=O)CCC(=O)[C@@H]14 | 87.6%
COC(=O)c1nc(-c2ccccc2)oc1S(=O)(=O)n1nc(-c2ccccc2)cc1N | 97%
Cn1c2ccccc2c2c(OC(=O)c3ccccc3)c3c(nc21)-c1ccccc1C3 | 107%
COc1ccc(-c2cc(-c3nnc(SCC(=O)Nc4ccc(/C(C)=N\O)cc4)o3)c3ccccc3n2)cc1 | 101%
COc1ccc(C2CC(c3ccc(OC)cc3O)=NN2c2ccc(S(N)(=O)=O)cc2)cc1 (centres undefined) | 40.9%
CC(=O)c1ccc(NC(=O)CSc2nnc(-c3cc(-c4ccc(Cl)cc4)nc4ccccc34)o2)cc1 | 28.6%
CCOC(=O)c1c(C)nc2c(c1N)/C(=C/c1cccs1)C(=O)N2Cc1ccccc1 | 49.8%
CN(C)[C@@H]1C(=O)C(C(N)=O)=C(O)[C@@]2(O)C(=O)C3=C(O)c4c(O)cc(CN5CCc6ccccc6C5)c(Cl)c4C[C@H]3C[C@@H]12 | -95.7% (active)
O=C1CC23OC(C(O)c4ccccc4N12)C1C(c2ccccc2)=NOC13 (centres undefined) | 40.2%
N#Cc1nc(-c2ccccc2)oc1S(=O)(=O)NCC(c1ccc(Cl)cc1)N1CCCCC1 (centres undefined) | 74.1%
C#C[C@@]1(O)[C@@H](CO)O[C@@H](n2cc(Cl)c3c(N)ncnc32)[C@@H]1O | -6.87% (active)
COc1ccc(-n2cc(COc3ccc4c5ccnc(C)c5n(CC(C)C)c4c3)nn2)cc1 | 69.9%
